Screening data deposited in PubChem BioAssay by National Center for Advancing Translational Sciences (NCATS).
Shown are actives, neighbours in structure and some others; about 19% of the full set was active somewhere.
Giardia killer – Giardia lamblia killing. Giardia lamblia trophozoite viability. activity change, % at 7.66 µM, hits read low. hit rate 0.15% among 340,000; in the data active means activity change below about -80%; inconclusive means between about -30% and that limit;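 further: parasites exposed to compound for two days anaerobically before the ATP read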
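Each well holds 100 Giardia trophozoites and compound. After two days (48 hrs) at 37 deg C in anaerobic conditions, ATP is quantified by luminescence.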
TDP1 inh – inhibitors of human tyrosyl-DNA phosphodiesterase TDP1. recombinant TDP1, AlphaScreen DNA substrate cleavage. Potency, µM (series often up to 130 µM), for inactives: at the top dose activity change, negative = inhibition, usual class: inhibitors. Q9NUW8. hit rate 0.28% among 350,000; further: potency means the concentration at half of the fitted maximal effect; nearly all actives have a fitted effect of over 40% in size
Target sequence (Q9NUW8 whole entry, looked up): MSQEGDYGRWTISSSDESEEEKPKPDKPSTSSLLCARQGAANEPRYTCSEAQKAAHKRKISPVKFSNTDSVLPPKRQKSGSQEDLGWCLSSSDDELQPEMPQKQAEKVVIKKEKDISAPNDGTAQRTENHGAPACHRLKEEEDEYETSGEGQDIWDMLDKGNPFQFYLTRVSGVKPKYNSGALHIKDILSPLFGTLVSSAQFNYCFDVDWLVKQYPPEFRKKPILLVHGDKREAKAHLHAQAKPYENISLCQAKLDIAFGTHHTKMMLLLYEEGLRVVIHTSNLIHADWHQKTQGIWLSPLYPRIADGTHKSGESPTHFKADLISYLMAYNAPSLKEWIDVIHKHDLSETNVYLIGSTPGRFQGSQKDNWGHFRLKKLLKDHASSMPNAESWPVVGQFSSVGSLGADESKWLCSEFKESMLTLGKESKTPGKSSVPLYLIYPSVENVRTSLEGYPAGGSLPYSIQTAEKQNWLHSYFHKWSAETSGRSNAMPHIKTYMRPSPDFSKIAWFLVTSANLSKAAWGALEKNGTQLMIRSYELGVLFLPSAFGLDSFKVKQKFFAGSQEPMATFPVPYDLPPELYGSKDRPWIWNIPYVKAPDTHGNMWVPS
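Recombinant human Tdp1 (E. coli-expressed, 1 nM final) preincubated with compounds 15 min at room temperature, then 5'-biotin/3'-phosphotyrosine-FITC DNA substrate (15 nM final) added for 5 min. AlphaScreen beads (10 ug/ml final) added 10 min; cleavage lowers signal.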
TDP1 cell CPT – DT40-hTDP1 cell growth loss with CPT; hit rate 12% among 420,000; AID 686979; Potency, µM (top dose mostly 46.2 µM), without a hit: at the top dose activity change, negative = growth inhibition, usual class: inhibitors; chicken DT40 Tdp1-/-;hTDP1 cells + 20 nM CPT, ATP luminescence, 48 h; further: potency means the concentration at half of the fitted maximal effect; nearly all actives have a fitted effect of over 55% in size
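Cell growth measured by CellTiter-Glo luminescence after a minimum 48 h, 37 C compound exposure with 20 nM CPT in Tdp1-knockout DT40 cells stably expressing hTDP1, seeded 400/well; qHTS titration format.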
IL1B secr inh – blocks inflammasome-driven IL-1 beta release. THP-1 LPS/ATP IL-1B secretion, AlphaLISA, 16 h; stronger effect = lower value. activity change, % at 57.5 µM. hit rate 4.7% among 360,000. AID 743279; in the data active means activity change below about -50%; inconclusive means mostly about -30% to -49%
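THP-1 cells pretreated 1 hr with compounds (up to 57.5 uM final), then stimulated with LPS (250 ng/mL final) plus ATP (1.25 mM final); secreted IL-1B measured by AlphaLISA after 16 hr, decreased signal indicating inhibition.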
ELG1 DNA repair – ELG1-dependent DNA repair inhibition. Potency, µM (doses to about 46.1 µM), without a hit: at the highest dose activity change, negative = inhibition, usual class: inhibitors. AID 504467. hit rate 2.3% among 330,000. HEK293T ELG1-luciferase reporter, luminescence, 16 h; DNA damage induced by 5-fluorouridine; further: potency means the concentration at half of the fitted maximal effect; nearly all actives have a fitted effect of over 55% in size
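Step one: seed 2,000 cells per well. Step two: pin-transfer compound or DMSO alongside 5-fluorouridine. Step three: incubate 16 hr, 37 °C, 5% CO2. Step four: add ONE-Glo, wait 30 min, read luminescence.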
DT40 TDP1 no CPT – qHTS for Inhibitors of human tyrosyl-DNA phosphodiesterase 1 (TDP1): qHTS in cells in absence of CPT; DT40 Tdp1-/- hTDP1 cells, no CPT, ATP luminescence, 48 h; Potency, µM (series often up to 46.2 µM), inactives show top-dose activity change, negative = growth inhibition, hits mostly inhibitors; hit rate 15% among 420,000; AID 686978, 2013; further: potency means the concentration at half of the fitted maximal effect; nearly all actives have a fitted effect of over 55% in size
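Seeded 400 DT40-hTDP1 cells/well (vehicle DMSO, no 20 nM CPT); pinned compounds; ≥48 hr at 37 °C; CellTiter-Glo luminescence as viability measure.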
* = called active by the depositor; ? = inconclusive; · = not tested or not shown; [ ] = another dose, or the depositor's remark. Unless noted, the call rests on the fitted dose curve; in most records, active means well fitted curve in the direction sought with a large enough effect; inconclusive means small, poorly fitted or top-dose-only effect, or another doubt; inactive means no such curve, though single readings can be large; an effect the other way counts as inactive or inconclusive. On the % scale 0 is the no-effect control and ±100 the full control effect.

SMILES | Giardia killer | TDP1 inh | TDP1 cell CPT | IL1B secr inh | ELG1 DNA repair | DT40 TDP1 no CPT
CC(c1ccccc1)N1CCn2c(nc3cc(NS(C)(=O)=O)ccc32)C1 (centres undefined) | 8 | 5% | 1% | 103 | ? | ?
CC(C)CC(=O)C1=C(O)C(=O)N(Cc2ccccc2)C1c1ccccc1 (centres undefined) | -20 | · | -2% | 6 | -34% | ?
Cc1ccc(S(=O)(=O)N2CCOCC2)cc1NC(=O)C1=NN(c2ccccc2)C(=O)CC1 | -26 | 5% | -7% | -8 | 4% | -16%
CC(C)CCN1CCC(Cc2ccccc2)(NC(=O)c2ccccc2)C1=O (centres undefined) | 21 | 1% | ? | -25 | ? | ?
CCCCNC(=O)c1ccc(-c2nc(CS(=O)(=O)c3ccc(C)cc3)c(C)o2)cc1 | · | 6% | ? | · | · | ?
COc1ccccc1C1CC(c2ccc(Br)cc2)=NN1C(=O)c1cccnc1 (centres undefined) | -2 | 3% | 16µM* | -52* | ? | 16µM*
CCN1C(=O)[C@@H]2[C@H]3C(=CC[C@@H]2C1=O)C1(OCCCO1)[C@H]1O[C@@H]1[C@H]3O | · | -5%[21 µM] | · | · | · | ·
Cc1[nH]c2ccccc2c1/C=N/Nc1nc2ccccc2[nH]1 | 1 | -8% | ? | -105* | ? | ?
CC(C)Oc1ccc(C(=O)Nc2nnc(SCC(=O)N3CCOCC3)s2)cc1 | -95* | 3% | -18% | 4 | ? | -23%
C=CC[C@@H](CC(=O)N[C@@H](CO)Cc1ccccc1)C(=O)N[C@H](COC(=O)[C@H](CC=C)CC(=O)OC(C)(C)C)Cc1c[nH]c2ccccc12 | 37 | -4% | ? | -29 | ? | 21µM*
CCN1C(=O)c2ccccc2C1Nc1ccc(OCCN2CCCCC2)cc1 (centres undefined) | · | · | -7% | · | · | -29%
CN(NC1OC(=O)c2ccccc21)c1ccc(Cl)cc1[N+](=O)[O-] (centres undefined) | 2 | 5% | 2% | 9 | ? | 5%
COc1ccccc1/C=C/C=N/NC(=O)CCn1nnc2ccccc21 | -15 | 4% | ? | -8 | -1% | ?
COc1cccc(CN(C(=O)COc2ccc(Cl)c(C)c2)C2CCS(=O)(=O)C2)c1 (centres undefined) | · | 6% | ? | · | · | ?
O=C(N/N=C/C(Br)=C/c1ccccc1)c1ccccc1[N+](=O)[O-] | -11 | 6% | 13µM* | -19 | 7% | 13µM*
Cc1c(/C=N/NC(=O)c2cc(Br)ccc2O)c(=O)n(C)c(=O)n1C | 3 | 15% | -17% | -4 | -3% | -11%
CC(/C=C/c1cccc([N+](=O)[O-])c1)=N\NC(=O)c1ccncc1 | 2 | 3% | ? | -1 | -6% | 23µM*
CCOc1ccc(-c2c(C(=O)N/N=C/c3cccc(Br)c3)nnn2-c2nonc2N)cc1 | -5 | -4% | ? | 41 | ? | ?
O=C(Nc1ccc(N2CCOCC2)cc1)C1CCCN(S(=O)(=O)c2cccc(C(F)(F)F)c2)C1 (centres undefined) | 8 | 2% | -9% | 9 | -1% | -15%
Cc1cc(Nc2ccc(F)cc2)c2ccccc2n1 | · | · | ? | 1 | · | ?
COc1cc(NC(=O)COC(=O)c2ccc(C)c(S(=O)(=O)N3CCCCC3)c2)c(C)cc1[N+](=O)[O-] | 5 | -7% | ? | -5 | 8.2µM* | ?
Cc1ccc2[nH]c(=O)c(CN(c3cccc(C)c3C)S(=O)(=O)c3ccccc3)cc2c1 | 7 | 5% | 16µM* | 5 | -14% | 5.8µM*
N#C/C(=C\c1ccc([N+](=O)[O-])cc1)c1ccccn1 | 2 | 10% | ? | -73* | ? | 23µM*
C=CCn1c(C)cc(C(=O)CSc2n[nH]c(N)n2)c1C | 13 | 4% | -9% | 10 | ? | -24%
Cn1c(SCC(=O)Nc2cc(C(C)(C)C)nn2-c2ccccc2)nc2ccccc21 | 10 | 3% | ? | 6 | -18% | 12µM*
SMILES | Giardia killer | TDP1 inh | TDP1 cell CPT | IL1B secr inh | ELG1 DNA repair | DT40 TDP1 no CPT
CCc1nn(CC(=O)NC(C)CC)c(=O)c2cc3c(OC)cccc3n12 (centres undefined) | · | -4% | 2% | · | · | -3%
O=C(NC(=S)NCc1nc2ccccc2[nH]1)c1ccccc1F | 4 | 3% | 23µM* | 26 | ? | 16µM*
O=C(Nc1ccccc1)c1cccc(N2C(=O)C3C4C=CC(C4)C3C2=O)c1 (centres undefined) | -16 | 0% | -22% | 19 | -6% | -29%
Cc1ccc(Cn2ncc(Cl)c(Cl)c2=O)cc1 | -19 | 3% | 5.2µM* | -103* | ? | 3.3µM*
Nn1c(SCc2nc3ccccc3[nH]2)nnc1-c1ccccc1 | -3 | 6% | 4% | -23 | ? | 7%
Cc1ccccc1NC(=O)Cn1c(=O)n(Cc2ccc3c(c2)OCO3)c(=O)c2ccc(C(=O)NC3CCCCC3)cc21 | · | -7% | 5.8µM* | · | · | 7.3µM*
C=C1[C@H](CO)[C@@H](O)C[C@@H]1n1cnc2c(=O)[nH]c(N)nc21 | · | · | 0.0084µM* | · | · | 0.0053µM*
COc1cccc2sc3ccc(C#Cc4ccc(N)cc4)cc3c(=O)c12 | -22 | · | 16µM* | -25 | ? | ?
COn1c(=O)c(-c2cccs2)[n+]([O-])c2ccccc21 | 6 | 3% | 16µM* | 0 | ? | 12µM*
CCCCn1nnnc1C(c1ccc(OC)cc1)N1CCN(C/C=C/c2ccccc2)CC1 (centres undefined) | · | · | ? | ? | · | 18µM*
Cc1ccc(CNC(=O)C2CCCN2C(=O)Nc2ccccc2)cc1 (centres undefined) | -1 | 1% | 13% | -7 | -13% | 19%
COc1cc(C)ccc1OCCCOc1ccccc1Cl | -2 | -2% | ? | -16 | ? | ?
CCN(CC)C(=O)CNC(=O)Cc1ccc(Cl)cc1 | -12 | 1% | 3% | -14 | 4% | 5%
CC1(C)O[C@H]2[C@@H](O1)[C@@H](C(=O)Nc1ccccc1O)O[C@@H]1OC(C)(C)O[C@@H]12 | · | 8% | -18% | · | · | -10%
CC(/C=C/C=C/c1ccccc1)=N/NC(=O)C(O)c1ccccc1 (centres undefined) | 15 | · | -9% | -1 | 1% | 18µM*
